Laboratory results from the supplement of paper PMC7156485.
± gives the standard deviation of the averaged measurements.

Tested on: HCC1569
Assay: cell number relative to DMSO (% of DMSO); higher = more cells (less growth inhibition / toxicity)
Conditions: concentration: 10 µM; 24 h
How it was run: (§1)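 Six fields per well were imaged at ×10 after the cells were fixed in 3.7% formaldehyde and stained with a rabbit anti-H1.0 antibody, an AlexaFluor 647 secondary and DAPI. The HCC1569 and TDF cells had been plated at 800 per well in 384-well plates (RPMI, 10% FBS) and treated in triplicate with compounds at 10 µM for 24 h at 37 °C. The values are the median of replicates of H1.0 nuclear intensity or cell number, as percent of the plate control. Smoothing for positional effects was applied to HCC1569 data.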
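Also: TDF denotes transformed human dermal fibroblasts of mesenchymal origin.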

`Cl.NCCNC(=O)c1ccc(Cl)cc1` [Ro 16-6491 hydrochloride] was tested. Which cell number did it give?
Its cell number is 100.

How did the cell number turn out when `CC[C@@]1(O)C(=O)OCc2c1cc1n(c2=O)Cc2cc3c(CN(C)C)c(O)ccc3nc2-1` was run?
Its cell number is 61.3.

With `NC1CONC1=O` [L-Cycloserine] as the compound, how does the cell number read?
The cell number was 102 ± 2.4.

Which cell number does the source give for `NCCCC(O)(P(=O)([O-])O)P(=O)(O)O` [Alendronate] here?
Its cell number is 106.

Which cell number does the source give for `CCCCCCCCCCCCCCC(F)C(=O)O` (centres undefined) [2-Fluoropalmitic acid] here?
The cell number was 105.

Tested on: TDF
Assay: as above
Conditions: concentration: 10 µM; 24 h
How it was run: as §1

With `CCS(=O)(=O)CCn1c([N+](=O)[O-])cnc1C` [Tinidazole] as the compound, how does the cell number read?
The cell number was 104.

`CCCC1OC2CC3C4CCC5=CC(=O)C=CC5(C)C4C(O)CC3(C)C2(C(=O)CO)O1` (centres undefined) [Budesonide] was tested. Which cell number did it give?
Its cell number is 94.1.

Which cell number does the source give for `NC(=O)c1cccc(-c2cc(Nc3ccc(OC(F)(F)F)cc3)ncn2)c1` [Bcr-abl Inhibitor] here?
The cell number was 92.8.

With `CCOC(=O)c1c(C)[nH]c(C=C2C(=O)Nc3ccccc32)c1C` [VEGF Receptor 2 Kinase Inhibitor I] as the compound, how does the cell number read?
Its cell number is 97.1.

Which cell number does the source give for `O=c1ccc2ccc(O)c(O)c2o1` [7,8-dihydroxy-2H-chromen-2-one] here?
Its cell number is 79.9.

With `CN1CCN(C2=Nc3ccccc3Oc3ccc(Cl)cc32)CC1.O=C(O)CCC(=O)O` [Loxapine succinate] as the compound, how does the cell number read?
The cell number was 94.3.

How did the cell number turn out when `CC(C)NCC(O)COc1ccc(CC(N)=O)cc1` (stereo not drawn) [R(+)-Atenolol] was run?
Its cell number is 109.

For `CN(C)CCC(c1ccc(Br)cc1)c1ccccn1.O=C(O)C=CC(=O)O` (racemic), which cell number is on record?
Its cell number is 98.7.

`N=C(N)c1ccc(OCCCCCOc2ccc(C(=N)N)cc2)cc1` [Pentamidine] was tested. Which cell number did it give?
The cell number was 104.

Which cell number does the source give for `O=C(O)CCCC=CCC1C(O)CC(O)C1C=CC(O)COc1cccc(Cl)c1.[Na]` (centres undefined) here?
Its cell number is 98.7.

How did the cell number turn out when `O=C(OC12CC3CC(CC(C3)C1)C2)c1ccc(NCc2cc(O)ccc2O)cc1` [1-adamantyl 4-[(2,5-dihydroxybenzyl)amino]benzoate] was run?
The cell number was 62.1.

How did the cell number turn out when `CON=C(C(=O)NC1C(=O)N2C(C(=O)[O-])=C(CSc3nc(=O)c([O-])nn3C)CSC12)c1csc(N)n1.[Na+].[Na+]` (centres undefined) [Ceftriaxone sodium] was run?
Its cell number is 99.8.

For `CC(=O)OC12COC1CC(O)C1(C)C(=O)C(O)C3=C(C)C(OC(=O)C(O)C(NC(=O)OC(C)(C)C)c4ccccc4)CC(O)(C(OC(=O)c4ccccc4)C21)C3(C)C` (centres undefined) [Docetaxil], which cell number is on record?
Its cell number is 13.

For `CCCCCCCCCCCCCCCCCCCCC(=O)O` [Heneicosanoic acid], which cell number is on record?
The cell number was 95.5.

With `CCCCCCCCCC(=O)O` [Decanoic acid] as the compound, how does the cell number read?
The cell number was 95.3.

How did the cell number turn out when `Cc1cnc(Nc2ccc(OCCN3CCCC3)cc2)nc1Nc1cccc(S(=O)(=O)NC(C)(C)C)c1` was run?
Its cell number is 43.3.

How did the cell number turn out when `COc1ccc(Cl)cc1NC(=O)Nc1cc(C)nc2ccccc12` [IGF-1R Inhibitor II] was run?
Its cell number is 97.7.

Which cell number does the source give for `Cc1cc2c(s1)=Nc1ccccc1NC=2N1CCN(C)CC1` [Olanzapine] here?
Its cell number is 99.4.

`CCOC(=O)c1cnc2c(cnn2CC)c1NN=C(C)C.Cl` [Etazolate hydrochloride] was tested. Which cell number did it give?
The cell number was 101.

`CCN(CC)CCOCCOC(=O)C1(c2ccccc2)CCCC1.O=C(O)CC(O)(CC(=O)O)C(=O)O` [Carbetapentane citrate] was tested. Which cell number did it give?
The cell number was 89.

`CC(=O)NCCOC(=O)[C@H](Oc1cccc(C(F)(F)F)c1)c1ccc(Cl)cc1` was tested. Which cell number did it give?
The cell number was 100.

Which cell number does the source give for `OCC1OC(n2cnc3c(NC4CCCCC4)ncnc32)C(O)C1O` (centres undefined) [N6-Cyclohexyladenosine] here?
Its cell number is 105.

With `C[Se]CCC(N)C(=O)O` (centres undefined) [Selenomethionine] as the compound, how does the cell number read?
Its cell number is 94.

With `CN(C)CCC(c1ccc(Cl)cc1)c1ccccn1` (centres undefined) [Chlorpheniramine] as the compound, how does the cell number read?
The cell number was 98.1.

Which cell number does the source give for `COc1cc(O)c2c(=O)c(O)c(-c3ccc(O)c(O)c3)oc2c1` [Rhamnetine] here?
The cell number was 89.5.

For `CS(=O)(=O)c1ccc(C(O)C(COC(=O)CN)NC(=O)C(Cl)Cl)cc1` (centres undefined) [Thiamphenicol glycinate], which cell number is on record?
The cell number was 96.1.

With `FC(F)(F)c1ccc(CNc2ccc(Cc3c[nH]c4ncccc34)cn2)cc1` as the compound, how does the cell number read?
The cell number was 74.9.

`C1CNCCN1.COc1cc(C(O)CO)ccc1O.COc1cc(C(O)CO)ccc1O` (centres undefined) [MHPG piperazine] was tested. Which cell number did it give?
Its cell number is 108.

For `CCCCCC=CCC=CCC=CCC=CCCCCCC(=O)O` [7(Z), 10(Z), 13(Z), 16(Z)-Ocosatetraenoic Acid], which cell number is on record?
Its cell number is 114.
